{"source": "ChEMBL document CHEMBL3988442", "about": "“University of Dundee, Small-Polar-MMV Screening Library” (2021)", "note": "Among all 69,000 compounds or so, about 950 (1.4%) showed an effect of 50% or more. This excerpt belongs to a sample that is enriched for strong results."}
{"tested_on": "Mycobacterium tuberculosis", "experiment": "Cornell M. t heat shock assay; note: in the data most compounds retested in dose-response had high values", "type": "functional, organism-based", "set-up": "dose or concentration left out as unconfirmed", "units": {"Percent Effect": "%"}}
{"smiles": "O=C1C[C@H]2CC[C@@H](CN1)N2C(=O)CCCc1ccc(Cl)cc1", "Percent Effect": -2.57}
{"smiles": "COc1ccncc1NCc1ccsc1", "Percent Effect": -12.4}
{"smiles": "Cn1cc(CN2CCCC23CCN(C(=O)c2ccccn2)CC3)cn1.O=C(O)C(F)(F)F", "Percent Effect": -28.64}
{"smiles": "CC(=O)c1ccc(NC(=O)NCc2cccc(N(C)C)n2)cc1C", "Percent Effect": 63.04}
{"smiles": "Cc1noc(NC(=O)c2ccc(Br)o2)n1", "Percent Effect": -6.271}
{"smiles": "COc1ccc(CN(C(=O)C2CCOCC2)c2ccncc2)cc1", "Percent Effect": -4.775}
{"smiles": "CSc1ncccc1C(=O)Nc1ccc(Cn2ccccc2=O)cc1", "Percent Effect": 5.912}
{"smiles": "Cc1oncc1C(=O)N1CCc2ncnc(-c3cnn(C)c3)c2CC1.O=C(O)C(F)(F)F", "Percent Effect": -24.59}
{"smiles": "O=C(O)c1ccc2c(CN3CCOCC3)c[nH]c2c1", "Percent Effect": -11.23}
{"smiles": "Cc1cc(C)c(N(CC(O)CNCc2ccco2)S(C)(=O)=O)c(C)c1.O=C(O)c1ccccc1", "note": "(centres undefined)", "Percent Effect": 18.07}
{"smiles": "CCC(=O)N1CCC2(CC1)C(=O)N(Cc1cccnc1)CCN2C.O=C(O)C(F)(F)F.O=C(O)C(F)(F)F", "Percent Effect": -1.837}
{"smiles": "CCn1ncc2c1C(COCC1CC1)CN(c1ccc(C)nn1)C2.O=C(O)C(F)(F)F.O=C(O)C(F)(F)F", "note": "(centres undefined)", "Percent Effect": 28.05}
{"smiles": "Cc1ccsc1CN1C[C@@H]2COC[C@]2(COCC(=O)N(C)C)C1.O=C(O)C(F)(F)F", "Percent Effect": -23.94}
{"smiles": "Cc1noc(C)c1CN1CC[C@H]2[C@@H]1CCC(=O)N2CC1CCOCC1.O=C(O)C(F)(F)F", "Percent Effect": 19.97}
{"smiles": "COCCNC(=O)c1cccnc1Oc1ccc(Cl)cc1", "Percent Effect": 50.01}
{"smiles": "CCc1nnc2n1CC(CNCc1ccncc1)CC2", "note": "(centres undefined)", "Percent Effect": 102.6}
{"smiles": "Cc1ccnc(NCCSc2nccn2C)n1", "Percent Effect": 9.062}
{"smiles": "CC(C)N(C)Cc1cncc2c1CCN(CC1CC1)C2.Cl.Cl.Cl", "Percent Effect": 9.593}
{"smiles": "Cc1nc(CCN)cc(N2CCOc3ccc(Cl)cc3C2)n1", "Percent Effect": 51.61}
{"smiles": "CO[C@@H]1CN(c2ccccc2)S(=O)(=O)[C@@]12CCN(C(C)=O)C2", "Percent Effect": 16.02}
{"smiles": "CCc1ccc(CN2C[C@H](OC)[C@H]3COC[C@H]32)o1.O=C(O)C(F)(F)F", "Percent Effect": 46.3}
{"smiles": "O=C(c1ncccn1)N1C[C@@H]2COC[C@]2(COc2cccnc2)C1", "Percent Effect": 26.01}
{"smiles": "CC(C)(C)c1ncc(C(=O)NC(C(N)=O)c2ccccc2)s1", "note": "(centres undefined)", "Percent Effect": -32.92}
{"smiles": "CCN1C[C@H]2[C@@H](C1)N(C(=O)Cc1ccsc1)CC[C@H]2OC.O=C(O)C(F)(F)F", "Percent Effect": -3.863}
